Screening data from PubChem.
ALOX15 inhib – blocks human 15-lipoxygenase activity; purified 15hLO-1, xylenol orange hydroperoxide absorbance; Potency, µM (series often up to 57.1 µM), inactives show at the highest dose activity change, negative = inhibition, most hits filed as inhibitors; hit rate 1.4% among 74,000; AID 887; note: potency is the fitted concentration of half-maximal effect; % is set by controls: 0 for no effect and ±100 for the full control effect; nearly all actives have a fitted effect of over 55% in size
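Purified human 15hLO-1 (40 nM final) in 25 mM Hepes pH 7.5, 0.01% Triton X-100 was preincubated with compound 15 min at room temperature, then reacted 6 min with 50 uM arachidonic acid; hydroperoxide detected by Fe-XO, 573/405 nm absorbance ratio.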
Tau filament bind – binds recombinant human tau filaments; P10636; recombinant tau filaments, thioflavin S fluorescence, 15 h; filaments grown with octadecylsulfate alongside compound; Potency, µM (top dose mostly 57.1 µM), inactives show at the top dose activity change, negative = inhibition; hit rate 2% among 71,000;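 note: potency is the fitted concentration of half-maximal effect; % is set by controls: 0 for no effect and ±100 for the full control effect; actives lower thioflavin S fluorescence by blocking filaments or displacing dye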
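Tau 2 uM in ThS buffer dispensed; compound added; 60 uM ODS added (finals 1 uM tau, 30 uM ODS); 15 h 37 C; fluor ex450/em510.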
ERK AVP inh – blocks ERK signaling stimulated by vasopressin | HEK293-V1b, vasopressin-stimulated pERK AlphaScreen | Potency, µM (series often up to 57.5 µM), for the others: top-dose activity, negative = inhibition, actives largely listed as inhibitors | hit rate 0.99% among 72,000 | AID 995; note: potency is the fitted concentration of half-maximal effect; % is set by controls: 0 for no effect and ±100 for the full control effect; nearly all actives have a fitted effect of over 55% in size
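HEK293 cells stably expressing V1b receptor, seeded overnight in 1% FBS, were treated with compounds for 30 min at 37C, then stimulated 5 min with 25 nM vasopressin; phospho-ERK read by AlphaScreen SureFire after lysis.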
Pol III holo inh – inhibitors of bacterial DNA polymerase III holoenzyme; reconstituted DNA polymerase III holoenzyme replication, biochemical; Potency, µM (top dose mostly 57.1 µM), without a hit: at the top dose activity change, negative = inhibition; hit rate 0.25% among 71,000; AID 603; note: potency is the fitted concentration of half-maximal effect; % is set by controls: 0 for no effect and ±100 for the full control effect
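Reconstituted *E. coli* holoenzyme (0.35 nM Pol III, 1 nM beta, 154 nM SSB, 2 nM primase) was preincubated with compound for 15 min at RT. Synthesis on 1.4 nM ssM13Gori ran 35 min, then was stopped with PicoGreen/EDTA and read as dsDNA fluorescence.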
FLuc inh – firefly luciferase inhibition. AID 411. P08659. purified firefly luciferase, luminescence, 8 min. Potency, µM (series often up to 57.1 µM), without a hit: top-dose activity change, negative = inhibition, hits mostly inhibitors. hit rate 2.2% among 72,000; note: potency is the fitted concentration of half-maximal effect; % is set by controls: 0 for no effect and ±100 for the full control effect; nearly all actives have a fitted effect of over 40% in size
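qHTS concentration-response profiling: light output of P. pyralis luciferase with luciferin and 10 uM ATP, imidazole buffer pH 7.2. Read by luminescence after 8-min room-temperature incubation.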
Bst PK mod – alters activity of Bacillus stearothermophilus pyruvate kinase; Potency, µM; hit rate 1.2% among 51,000; purified pyruvate kinase, luminescence ATP production; ribose 5-phosphate activator present at AC10; in the data active = potency below about 11 µM; inconclusive = mostly about 12 µM to 25 µM;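 the screen sought inhibitors and activators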;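 note: potency is the fitted concentration of half-maximal effect; scaled between full activation by ribose 5 phosphate and full inhibition by luteolin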
Tau ThS bind – displaces Thioflavin S from human tau filaments; shares compounds with Tau filament bind; recombinant tau filaments, Thioflavin S fluorescence displacement; Potency, µM; hit rate 40% among 60; AID 911; calls by dose curve
aSyn ThS displ – compounds binding human alpha-synuclein fibrils, displacing Thioflavin S | shares compounds with Tau filament bind | recombinant alpha-synuclein fibrils, ThS fluorescence displacement | Potency, µM | hit rate 40% among 60 | AID 937; calls by dose curve
Abeta ThS displ – amyloid beta fibril binding by ThS displacement; hit rate 50% among 60; shares compounds with Tau filament bind; Abeta1-42 fibrillization, thioflavin S fluorescence, overnight 37 C; Potency, µM; calls by dose curve
Target sequence (P05067 whole entry, looked up): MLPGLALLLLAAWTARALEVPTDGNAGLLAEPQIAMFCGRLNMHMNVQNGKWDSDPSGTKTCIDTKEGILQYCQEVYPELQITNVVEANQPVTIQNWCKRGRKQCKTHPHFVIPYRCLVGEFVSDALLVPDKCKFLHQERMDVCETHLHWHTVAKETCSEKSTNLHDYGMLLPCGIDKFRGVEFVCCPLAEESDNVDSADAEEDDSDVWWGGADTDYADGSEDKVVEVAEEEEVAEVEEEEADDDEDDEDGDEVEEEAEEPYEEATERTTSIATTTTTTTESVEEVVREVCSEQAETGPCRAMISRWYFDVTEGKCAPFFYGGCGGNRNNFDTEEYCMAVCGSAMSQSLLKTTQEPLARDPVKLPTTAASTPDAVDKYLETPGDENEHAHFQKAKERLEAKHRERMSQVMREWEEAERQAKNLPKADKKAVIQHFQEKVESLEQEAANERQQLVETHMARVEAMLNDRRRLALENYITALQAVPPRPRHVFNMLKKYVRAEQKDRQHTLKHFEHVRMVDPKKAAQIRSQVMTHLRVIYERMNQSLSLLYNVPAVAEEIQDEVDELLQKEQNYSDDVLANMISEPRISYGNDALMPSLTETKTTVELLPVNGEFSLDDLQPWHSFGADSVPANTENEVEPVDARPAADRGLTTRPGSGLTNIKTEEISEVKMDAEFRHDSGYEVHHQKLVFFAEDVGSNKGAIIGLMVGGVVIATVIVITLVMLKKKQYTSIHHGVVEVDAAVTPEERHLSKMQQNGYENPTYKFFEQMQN
Numbers without * were called inactive; i = inactive; ? = inconclusive; . = no result shown; [ ] = another dose, or the depositor's remark. This is a sample that favours compounds with a hit; in the whole collection about 6% have one here. Unless noted, calls come from the whole dose curve; as a rule, active = well fitted curve in the direction sought with a large enough effect; inconclusive = small, poorly fitted or top-dose-only effect, or another doubt; inactive = no such curve, though single readings can be large; an effect the other way counts as inactive or inconclusive.

SMILES | ALOX15 inhib | Tau filament bind | ERK AVP inh | Pol III holo inh | FLuc inh | Bst PK mod | Tau ThS bind | aSyn ThS displ | Abeta ThS displ
COc1ccc2[nH]cc(CCNc3ncncc3-c3ccccc3C)c2c1 | -4% | -10% | ? | 4% | 1%[2.29 µM] | . | . | . | .
COc1ccc([C@@H]2OC[C@]3(COC(C)=O)[C@H](C)C=C(C)[C@@H]2[C@H]3C)cc1 | . | ? | . | -4% | 3%[11.4 µM] | . | . | . | .
CCC/C=C/C1C(=O)C2OC2C2(OCC(CC)(CC)CO2)C1CO (configuration not stated) | 3%[11.4 µM] | . | -11%[11.5 µM] | . | . | . | . | . | .
Nc1ccn([C@H]2O[C@H](CO)[C@@H]3[O][Sn]([c]4ccccc4)([c]4ccccc4)[O][C@H]32)c(=O)n1 | -2%[11.4 µM] | -5%[11.4 µM] | 4%[11.5 µM] | 4%[11.4 µM] | 2%[11.4 µM] | . | . | . | .
Cc1cc(-c2ccc(N=Nc3ccc4c(S(=O)(=O)O)cc(S(=O)(=O)O)c(N)c4c3O)c(C)c2)ccc1N=Nc1ccc2c(S(=O)(=O)O)cc(S(=O)(=O)O)c(N)c2c1O | ? | 3.2µM* | 25µM* | 7.9µM* | 32µM* | . | 0.19µM* | 0.77µM* | 0.92µM*
COc1cccc2c1C(=N)c1c(O)c3c(c(O)c1C2=O)C[C@](O)(C(C)=O)C[C@@H]3O[C@H]1C[C@H](N)[C@@H](O)[C@H](C)O1 | 12%[11.4 µM] | 1.3µM* | -19%[11.5 µM] | 3.2µM* | -20%[11.4 µM] | . | 1.8µM* | 2µM* | 0.68µM*
Cc1ccc(-c2noc(-c3ccccc3C(=O)N3CCN(C)CC3)n2)cc1 | 3% | 9% | -9% | 4% | -8% | >11 | . | . | .
Nc1c(N=Nc2ccc(-c3ccc(N=Nc4cc(S(=O)(=O)O)c5ccccc5c4N)cc3)cc2)cc(S(=O)(=O)O)c2ccccc12 | . | . | . | . | . | . | 0.29µM* | 0.42µM* | 2.4µM*
COc1cc(OC)c2c(=O)c(-c3ccccc3)coc2c1 | 4% | . | 6% | . | . | . | . | . | .
CCN(CC)CCCN1C(=O)c2oc3ccccc3c(=O)c2C1c1cccnc1 (configuration not stated) | 5% | 13% | -2% | -5% | 2% | >57 | . | . | .
